# NR3A LBD binder = binders of NR3A ligand-binding domain, primary screen, biophysical, differential scanning fluorimetry, uHTS | hit rate 2.5% among 340,000 | Glutamate receptor ionotropic, NMDA 3A (GRIN3A) ligand-binding domain | AID 1259313, 2017 | Tm shift relative to glycine control, % at 25 µM | NR3A LBD differential scanning fluorimetry, Tm shift; 0% = protein alone, 100% = glycine-bound protein;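 active = melting temperature shift of at least 10% of the positive control shift, at one fixed dose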
# TPT1 inh = Candida albicans TPT1 enzyme inhibitors, primary screen, biochemical, fluorescence polarization | tRNA 2'-phosphotransferase TPT1 (Candida albicans SC5314) | recombinant caTPT1, FP RNA substrate dephosphorylation | inhibition, % at 5 µM | hit rate 0.81% among 300,000 | AID 1962, 2009;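 active = inhibition above the mean of all tested compounds plus 3 SD, set per screening campaign, cut at about 24% in these data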;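 note: plate controls were DMSO alone for no effect and ferristatin control at 100 nM for full effect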
# dFosB activator = activators of delta FosB homodimer, primary screen, biochemical, fluorescence polarization, TAMRA-CDK5 oligo, single point; Protein FosB (Mus musculus), P13346; purified delta FosB; percent of positive-control signal above neutral wells; activation, % at 25 µM; hit rate 0.99% among 340,000; AID 493131, 2011;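 active = mean activation above about 17%, with every replicate also reaching it, limit read from the data, passing the limit was not always enough; inconclusive = only one of the two conditions met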
# EBNA-1 inhibitor = EBNA-1 DNA-binding inhibitors, primary screen, biochemical, fluorescence polarization | AID 1950, 2009 | inhibition, % at 14.8 µM | hit rate 0.34% among 300,000; in the data active = inhibition above about 28%
# ZTA counter = counter-screen for EBNA-1 inhibitors: inhibitors of Epstein-Barr virus ZTA | inhibition, % at 11 µM | ZTA-DNA binding, fluorescence polarization | hit rate 0.15% among 320,000 | AID 2234 | P03206; in the data active = inhibition above about 33%
# Target sequence (P03206 whole entry, looked up): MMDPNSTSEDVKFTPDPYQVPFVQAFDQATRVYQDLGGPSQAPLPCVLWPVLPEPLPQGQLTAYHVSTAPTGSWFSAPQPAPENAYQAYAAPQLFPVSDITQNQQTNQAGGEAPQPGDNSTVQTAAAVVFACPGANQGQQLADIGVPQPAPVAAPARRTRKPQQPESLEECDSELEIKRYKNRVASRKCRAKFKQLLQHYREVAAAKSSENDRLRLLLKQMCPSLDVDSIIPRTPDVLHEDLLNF
# Rpn11 inh = Rpn11 (PSMD14) deubiquitinase inhibitors, primary screen, biochemical, fluorescence polarization, uHTS. 26S proteasome non-ATPase regulatory subunit 14 (Homo sapiens), O00487. human 26S proteasome, Ub4-pepOG fluorescence polarization; 20S core pre-blocked with epoxomicin. inhibition, % at 20 µM. hit rate 0.59% among 360,000;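 active = inhibition at 20 µM, scaled to each plate's controls, above about 33%, limit read from the data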
# Target sequence (O00487 whole entry, looked up): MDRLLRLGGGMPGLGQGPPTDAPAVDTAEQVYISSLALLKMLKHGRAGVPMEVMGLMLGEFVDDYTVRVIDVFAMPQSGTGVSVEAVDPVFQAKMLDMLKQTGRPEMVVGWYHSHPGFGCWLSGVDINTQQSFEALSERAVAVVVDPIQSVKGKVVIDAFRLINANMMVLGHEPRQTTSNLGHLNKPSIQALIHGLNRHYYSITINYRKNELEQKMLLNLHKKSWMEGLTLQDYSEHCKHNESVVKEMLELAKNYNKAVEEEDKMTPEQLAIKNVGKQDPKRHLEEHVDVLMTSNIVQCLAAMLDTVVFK
# * = called active by the depositor; ? = inconclusive; · = no result given. Sampled rows, rich in hits. Any-hit rate of the full collection: about 4.5%.
SMILES,NR3A LBD binder,TPT1 inh,dFosB activator,EBNA-1 inhibitor,ZTA counter,Rpn11 inh
O=C(NCc1ccco1)/C(=C/c1ccccc1F)NC(=O)c1ccccc1,14*,-1,4,-13,-7,-1
Nc1ccc2c(c1)C(=O)c1cc(Cl)c(Cl)cc1-2,41*,·,2,·,·,5
O=C(Nc1ccccc1)C1CCCN1S(=O)(=O)c1ccc(Br)cc1 (stereo unspecified),0,-1,-6,-2,0,0
O=C(Cc1ccc(Br)cc1)N(Cc1ccccc1)c1ccccn1,-3,-2,-12,-7,-18,-3
CCN(CC(=O)Nc1c(F)cccc1F)C(=O)COc1ccc2c(C)cc(=O)oc2c1,1,-1,-4,0,-17,-7
CN(C)S(=O)(=O)c1ccc(NC(=O)/C=C/c2ccccc2Cl)cc1,27*,1,-17,-7,4,-4
CN1CCN(S(=O)(=O)c2ccc(NC(=O)C(C)(C)C)cc2)CC1,11*,2,-5,2,4,-2
O=C(CCc1nnc(Cc2c[nH]c3ccccc23)o1)NC(C1CC1)C1CC1,2,-4,-1,-6,-4,2
O=S(=O)(Nc1ccccc1-c1ccccc1)c1ccccc1,14*,·,1,·,·,2
O=C(NCC1CCCO1)c1ccc[nH]1 (stereo unspecified),1,0,3,5,15,10
COc1cc(/C=N/Nc2ncnc3sc4c(c23)CCC4)ccc1O,29*,·,9,·,·,-6
C/C(CC(=O)Nc1ccc(Cl)c(C(F)(F)F)c1)=N\NC(=O)c1ccccc1O,24*,2,-7,3,16,-3
O=C(CSc1nnc(SCc2cccc3ccccc23)s1)N/N=C/c1c[nH]c2ccccc12,22*,-3,-14,6,-3,3
CCOC(=O)CN1C(c2ccc(O)cc2)Nc2ccc(Br)cc2C1c1ccccc1 (stereo unspecified),19*,-1,-12,-10,1,-14
O=C(CN(Cc1ccco1)S(=O)(=O)c1ccccc1)N/N=C/c1cccc(O)c1,0,-4,-13,3,-20,-2
CCN(CC)C(=O)Cn1c(=O)n(CCCCCC(=O)Nc2ccccc2)c(=O)c2sccc21,-1,-4,-4,1,-6,0
COc1ccc(C(=O)CC(Nc2ccc([N+](=O)[O-])cc2)c2ccc(Cl)cc2)cc1 (stereo unspecified),11*,-3,-8,9,1,-6
Cc1ccc(Nc2nnc(SCC(=O)Nc3ncc(S(=O)(=O)c4ccc([N+](=O)[O-])cc4)s3)s2)cc1,16*,2,3,6,-1,3
O=[N+]([O-])c1ccc(NN=Cc2cccc([N+](=O)[O-])c2)cc1,34*,·,3,·,·,14
CN(C)c1ccc(C=C2C=C(c3ccccc3)OC2=O)cc1,·,·,·,·,·,12
O=C1c2ccccc2CCC12N=NCC2c1ccc(Br)cc1 (stereo unspecified),11*,-2,-4,1,4,-6
COc1ccc(-c2csc(NC(=O)c3ccccc3NS(=O)(=O)c3ccc(F)c(F)c3)n2)cc1,16*,-1,1,10,12,6
COc1ccc(/C=C/C(=O)OCC(=O)c2ccc(S(=O)(=O)N3CCCCC3)cc2)cc1OC,7,0,84*,6,-17,0
O=C(Nc1ccc(F)cc1)Nc1ccc(NC(=O)c2ccccc2O)cc1,32*,0,·,13,10,2
CCCCC(=O)Nc1ccc(C)c(S(=O)(=O)N2CCCCCC2)c1,2,·,-11,·,1,1
SMILES,NR3A LBD binder,TPT1 inh,dFosB activator,EBNA-1 inhibitor,ZTA counter,Rpn11 inh
Cc1cc(C(=O)N/N=C/c2c[nH]c3ccccc23)cs1,27*,-2,-4,4,-5,2
CNC(=S)N(Cc1ccc(OC)cc1)C1CC(=O)N(c2ccc(C(=O)OC)cc2)C1=O (stereo unspecified),·,-1,·,8,-10,·
O=[N+]([O-])c1cccc(/C=N/Nc2nc(N3CCOCC3)nc(N3CCOCC3)n2)c1,0,1,-4,13,8,4
O=C(/C=C/c1ccc(Cl)cc1)Nn1c(-c2cccs2)nc2ccccc2c1=O,13*,-6,?,-3,-4,1
Cc1cccc(C2c3[nH]c4ccccc4c3CCN2Cc2cccn2-c2ncccn2)c1 (stereo unspecified),-23,1,-3,-2,-17,6
O=C1/C(=C/c2ccc(F)cc2)Oc2cc(OC(=O)N3CCOCC3)ccc21,0,1,-4,-7,0,7
COc1cccc(C(C)(O)c2nc(-c3cnc4ccccc4c3)cs2)c1 (stereo unspecified),·,·,·,·,·,4
Cc1cccc(C(=O)Nc2ccccc2C(=O)OCC(=O)Nc2ccc(C#N)cc2)c1,15*,2,-7,10,1,7
O=C1NCCO1,-1,-3,7,0,19,1
N#C/C(=C\Nc1ccc2c(c1)OCCO2)C(=O)NCc1ccco1,1,-4,6,4,-7,3
COc1ccc(Cl)cc1NC(=O)C1CCN(S(C)(=O)=O)CC1,1,-2,8,0,11,-4
O/C(=C\c1nc2ccccc2nc1/C=C(\O)c1ccccc1)c1ccccc1,22*,10,3,2,-16,11
CCC1(CC)SC(N)=NC1=O,-1,·,-4,·,·,0
Cc1n[nH]c(C)c1Sc1ccccc1N=Cc1cc(Cl)cc([N+](=O)[O-])c1O,-13,-3,51*,13,-2,8
CC(OC(=O)c1cc2c(s1)CCCCC2)C(=O)NC(N)=O (stereo unspecified),-1,3,?,-2,22,2
O=C(Nc1cccnc1)Nc1ccc(F)c(Cl)c1,25*,-2,-4,5,-4,-3
CCN(CC)C(=O)c1sc(NC(=O)c2ccc3c(c2)OCO3)c(C#N)c1C,3,0,-9,6,10,-6
CCN(CC)C(=O)C(=O)c1cccn1-c1c(Cl)cccc1C#N,2,-1,-5,2,0,30
COC1CCCCC1NS(=O)(=O)c1ccccc1 (stereo unspecified),18*,2,-5,-7,-3,-2
Cc1cccc(C)c1NC(=O)CN(C)CC(=O)N1CC(=O)Nc2ccccc21,1,·,-9,·,·,-5

# Assay outcomes: PubChem BioAssay, several laboratories
